# Compound activity from PubChem.
# Cardio protect = protects H9c2 cardiomyocytes from peroxide injury. 360,000 compounds, 0.63% hits. H2O2 injury protection, ATPLite, 2 h. protection from H2O2 cell death, % at 20 µM. AID 588492;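 active means compounds giving at least 50% protection of heart cells from peroxide-induced death in the single-dose screen, raw or plate-pattern-corrected value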;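 further: 0% = DMSO wells with peroxide and 100% = DMSO wells without peroxide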
# SKN-1 inh = inhibitors of C. elegans SKN-1; inhibition, % at 21.8 µM; 360,000 compounds, 0.49% hits; C. elegans VP596 Pgst-4::GFP/RFP ratio, acrylamide-induced, 24 h;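 active means interference check ratio from 0.5 to 1.5 plus GFP to RFP signal ratio inhibition reaching or exceeding a fixed threshold, cut at about 30% in these data, passing the limit was not always enough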
# CRFR2-BP antag = blocks CRF-induced signaling of the CRF-BP/CRF-R2 complex | AID 588475 | 350,000 compounds, 0.59% hits | inhibition, % at 11.8 µM | HEK293 CRF-R2/CRF-BP, CRF-induced calcium fluorescence;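 active means inhibition of the ligand-induced calcium signal above about 50% at the single tested concentration, limit read from the data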
# TAG inh = inhibitors of triacylglycerol accumulation | H9c2 cells, Nile Red lipid (TAG) fluorescence; cells loaded with 200 µM oleic acid | inhibition, % at 12.5 µM | 230,000 compounds, 0.66% hits | AID 651582;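 active means pattern-corrected inhibition of lipid staining of at least 50% with the nuclear-stain viability signal not falling by more than 50%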;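 further: 0% = DMSO wells and 100% = triacsin C control wells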
# CRFBP-R2 agonist = CRF-BP/CRF-R2 complex agonism. HEK293 CRF-R2/CRF-BP, calcium dye fluorescence (FLIPR); percent of saturating CRF peptide response. activation, % at 13.2 µM. 350,000 compounds, 0.46% hits;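 active means activation of at least 50%, plus an integration ratio under a set limit after plate pattern correction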;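 further: plate controls were neutral control wells without compound for no effect and CRF at EC100 for full effect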
# iPSC survival up = hiPSC single-cell survival enhancement. ATPlite luminescence; 100% = ROCK inhibitor wells, 0% = DMSO. survival enhancement, % at 20 µM. 360,000 compounds, 0.044% hits. AID 602274; in the data active means survival enhancement above about 18%;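 further: cells exposed to compounds for 16 hours before the ATP read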
# Numbers without * were called inactive; . = no result given. Rows were chosen to be rich in hits. Some 2.5% of all compounds tested hit in one or more screens of this group.
SMILES,Cardio protect,SKN-1 inh,CRFR2-BP antag,TAG inh,CRFBP-R2 agonist,iPSC survival up
O=C(COc1ccc(F)c(Cl)c1)Nc1ccc(N2CCOCC2)cc1,-2,-1,10,11,-6,6
C/C(=N\NC(=O)c1ccccc1OCc1ccc(F)cc1)c1ccccn1,53*,19,6,-3,-1,0
COC(=O)C1=C(C)N(CCc2ccc(OC)cc2)C(=O)C1,100*,-21,8,4,3,3
O=C(c1ccc(O)cc1)c1ccc(O)cc1O,0,6,-9,4,-1,0
Cn1ccc(C(=O)Nc2sc3c(c2C(N)=O)CCCCC3)n1,-12,0,78*,-17,0,-1
CSCc1ccc(C(=O)NC2CC(C)(C)Cc3c2cnn3-c2ccc(F)cc2)o1 (stereo unspecified),0,5,1,.,1,0
CC1CCN(Cc2c(C(=O)N/N=C/c3cc(Br)ccc3O)nnn2-c2nonc2N)CC1,64*,8,17,.,2,0
O=C(CC(c1ccccc1)c1ccccc1)NCCOCc1ccccc1,-1,-1,4,0,-1,0
CC(C)OC(=O)CC(=O)c1sc2nc3c(cc2c1N)CN(C)CC3,.,.,-72,.,103*,.
O=C(NCc1ccccc1)c1onc(CS(=O)(=O)c2ccc(Cl)cc2)c1C(=O)NCc1ccccc1,-9,15,3,13,6,3
COCC(=O)N(C)[C@H]1C[C@H]2c3cc(N4CCN(C)CC4)ccc3CCN2C(=O)[C@H]1[C@H](C)O,1,11,111*,-10,-1,-1
CCc1nc2ccc(C(=O)Nc3cc(-c4ccccc4)ccc3OC)cn2c1N(C)Cc1ccc(OC)cc1,14,5,.,37,.,0
C/C(=N\NC(=O)c1ccc(Br)cc1)C1C(=O)c2ccccc2C1=O,-16,8,55*,.,14,-2
CCCNCCC(c1ccco1)c1ccccc1OC (stereo unspecified),2,-5,56*,.,0,-3
CC[C@H]1OC(=O)[C@H](C)[C@@H](O[C@H]2C[C@@](C)(OC)[C@@H](O)[C@H](C)O2)[C@H](C)[C@@H](O[C@@H]2O[C@H](C)C[C@H](N(C)C)[C@H]2O)[C@](C)(O)C[C@@H](C)CN(C)[C@H](C)[C@@H](O)[C@]1(C)O,0,0,-2,29,3,2
O=C(Cc1ccccc1[N+](=O)[O-])NCC(=O)c1ccc2c(c1)OCO2,-3,25,-6,1,1,0
COc1ccccc1C(=O)NC(CCSC)C(=O)NC1CCCCCC1 (stereo unspecified),4,24,101*,-11,-1,-1
O=[N+]([O-])c1cc2oc3c(c2c(C=NCc2ccccc2)c1O)CCCC3,61*,23,-61,.,3,-1
Cn1c(N)c(C(=O)COC(=O)c2ccc(Br)o2)c(=O)n(C)c1=O,11,-7,9,.,-2,0
O=C(Nc1ccc(Cl)cc1)NC1CCCCNC1=O (stereo unspecified),1,36*,-9,4,-1,-1
CCOC(=O)C1=C(CCc2ccccc2)NC(=O)NC1c1cccc([N+](=O)[O-])c1 (stereo unspecified),-2,10,58*,12,1,1
COc1ccc(C(CC(=O)Nc2ccc(F)cc2)c2ccccc2)cc1 (stereo unspecified),-4,11,52*,-10,5,0
CC(C)CN(CC(C)C)C(=O)CCCC(=O)N(CC(C)C)CC(C)C,11,5,53*,10,7,0
COC(=O)c1cc2c(-c3ccccc3)cc3ccccn3c-2c1C(=O)OC,61*,37,0,.,11,0
Cc1ccc(CN2CCN(C3CCC3)CC2CCO)cc1 (stereo unspecified),7,-19,5,.,1,1
SMILES,Cardio protect,SKN-1 inh,CRFR2-BP antag,TAG inh,CRFBP-R2 agonist,iPSC survival up
CC(C)C1OC2(C)OC(=N)C1(C#N)C(C#N)(C#N)C2c1ccccc1 (stereo unspecified),-2,42,-72,.,62*,0
CC[n+]1c(/C=C/C=C/N(C(C)=O)c2ccccc2)sc2cc(OC)ccc21,.,.,-127,.,146*,.
O=C(O)c1cccc(N/C(=N\S(=O)(=O)c2ccccc2)c2ccccc2)c1,-1,-2,84*,5,10,1
Cc1ccccc1C(=O)/C(C#N)=N/Nc1c(C)n(C)n(-c2ccccc2)c1=O,64*,-4,-4,.,0,1
COc1ccc(C2Nc3ccc(Br)cc3C(c3ccccc3)N2CC(=O)O)cc1 (stereo unspecified),-10,-1,87*,3,-6,0
N#C/C(=C/c1ccc(N2CCCC2)c([N+](=O)[O-])c1)c1nc2ccccc2[nH]1,1,21,1,.,-1,2
